# Assay results from PubChem BioAssay (NCATS).
# Where “and” joins values, the source holds several entries; their conditions need not be identical. Equal entries are not always repeated. Inconclusive results are not listed. Calls of active or inactive are those of the source. Unless noted, calls follow the shape of the dose curve; as a rule, active = well fitted curve in the direction sought with a large enough effect; inconclusive = small, poorly fitted or top-dose-only effect, or another doubt; inactive = no such curve, though single readings can be large; an effect the other way counts as inactive or inconclusive.
# How the values were obtained:
# [1] = qHTS assay for small molecule antagonists of peroxisome proliferator-activated receptor delta signaling (AID 588535; active = well fitted inhibition curve with a large enough effect in the signal ratio, with a control signal flat, not every such curve was filed as active; the % refers to the signal ratio;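 as to max response: cells co-treated with a PPAR-delta agonist as stimulator during compound exposure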); settings: HEK293T PPARd-UAS-bla, beta-lactamase FRET ratio, 18 h; 460 nm channel
# In short: (§1)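 Inhibition of PPAR-delta response element-driven beta-lactamase expression is measured in HEK293T cells exposed to a compound titration series for 18 hrs at 37 C. Half-maximal inhibition comes from Hill equation fitting.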
# [2] = target: Peroxisome proliferator-activated receptor delta (Homo sapiens) (UniProt Q03181); assay: as above; settings: HEK293T PPARd-UAS-bla, beta-lactamase FRET ratio, 18 h; series mostly up to 76.7 µM
# Chain of Peroxisome proliferator-activated receptor delta (Homo sapiens) (Q03181 whole entry, looked up): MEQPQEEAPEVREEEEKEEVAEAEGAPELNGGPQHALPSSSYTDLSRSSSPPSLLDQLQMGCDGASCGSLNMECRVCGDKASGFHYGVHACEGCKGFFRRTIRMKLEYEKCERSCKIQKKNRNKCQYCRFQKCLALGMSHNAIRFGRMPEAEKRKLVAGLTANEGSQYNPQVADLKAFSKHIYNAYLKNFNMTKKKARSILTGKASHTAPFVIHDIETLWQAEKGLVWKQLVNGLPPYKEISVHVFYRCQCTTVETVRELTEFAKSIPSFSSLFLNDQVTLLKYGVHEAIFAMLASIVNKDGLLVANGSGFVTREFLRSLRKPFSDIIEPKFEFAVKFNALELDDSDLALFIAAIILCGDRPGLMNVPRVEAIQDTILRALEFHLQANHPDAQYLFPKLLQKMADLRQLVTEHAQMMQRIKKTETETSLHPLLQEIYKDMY
# In short: as §1
# [3] = qHTS assay for small molecule agonists of retinoid X receptor alpha signaling (AID 588544; calls by dose curve;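 as to activation: 0% = DMSO basal wells and 100% = reference agonist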); settings: HEK293T RXRa-UAS-bla, beta-lactamase reporter, 18 h; 530 nm emission
# [4] = target: Retinoic acid receptor RXR-alpha (Homo sapiens) (UniProt P19793); assay: as above; settings: HEK293T RXRa-UAS-bla, beta-lactamase reporter, 18 h; series mostly up to 76.7 µM
# Chain of Retinoic acid receptor RXR-alpha (Homo sapiens) (P19793 whole entry, looked up): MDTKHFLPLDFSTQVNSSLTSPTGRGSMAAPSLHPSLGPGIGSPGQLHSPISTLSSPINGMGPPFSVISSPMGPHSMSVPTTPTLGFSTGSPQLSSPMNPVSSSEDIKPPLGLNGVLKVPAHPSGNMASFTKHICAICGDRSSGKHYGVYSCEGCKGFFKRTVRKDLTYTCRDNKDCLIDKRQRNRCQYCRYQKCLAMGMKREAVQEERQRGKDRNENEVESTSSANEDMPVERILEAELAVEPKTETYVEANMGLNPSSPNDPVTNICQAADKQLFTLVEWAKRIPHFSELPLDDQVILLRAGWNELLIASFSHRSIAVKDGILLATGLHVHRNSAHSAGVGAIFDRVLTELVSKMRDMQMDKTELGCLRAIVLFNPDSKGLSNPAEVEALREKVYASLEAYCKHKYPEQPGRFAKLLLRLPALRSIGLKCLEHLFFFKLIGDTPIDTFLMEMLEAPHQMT
# [5] = target: Thyroid hormone receptor beta (Homo sapiens) (UniProt P10828); assay: qHTS assay for small molecule agonists of thyroid hormone receptor beta signaling (AID 588545; calls by dose curve; also: potency is read from the fitted curve at half-maximal effect;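 as to activation: 0% = DMSO only and 100% = 10 nM T3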); settings: TR-UAS-bla GripTite HEK 293, beta-lactamase ratio, agonist mode, 18 h; series mostly up to 76.7 µM
# Chain of Thyroid hormone receptor beta (Homo sapiens) (P10828 whole entry, looked up): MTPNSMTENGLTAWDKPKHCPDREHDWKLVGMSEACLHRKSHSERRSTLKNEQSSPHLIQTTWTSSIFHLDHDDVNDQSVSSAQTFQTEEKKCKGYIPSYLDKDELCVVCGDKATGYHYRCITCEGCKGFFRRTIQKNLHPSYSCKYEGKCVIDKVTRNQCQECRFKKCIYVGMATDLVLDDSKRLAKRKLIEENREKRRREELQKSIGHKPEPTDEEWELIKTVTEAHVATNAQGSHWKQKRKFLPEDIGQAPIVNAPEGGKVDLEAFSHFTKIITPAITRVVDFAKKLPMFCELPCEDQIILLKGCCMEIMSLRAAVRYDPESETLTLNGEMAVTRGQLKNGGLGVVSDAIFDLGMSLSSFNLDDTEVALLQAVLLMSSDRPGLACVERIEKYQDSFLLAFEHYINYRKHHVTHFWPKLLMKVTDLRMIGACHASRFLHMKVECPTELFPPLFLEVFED
# In short: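 Stimulation of a TR-driven beta-lactamase reporter was quantified in GripTite HEK 293 cells. Compound series ran for 18 hrs; curves were normalized to T3 and DMSO controls and fitted to yield EC50.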
# [6] = qHTS assay for small molecule antagonists of retinoid X receptor alpha signaling (AID 588546; active = well fitted inhibition curve with a large enough effect in the signal ratio, with a control signal flat, not every such curve was filed as active; the % refers to the signal ratio;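 also: cells stimulated with 9-cis-retinoic acid as agonist; % is scaled to controls: 0 for no effect and ±100 for the full control effect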); settings: HEK293T RXRa-UAS-bla, beta-lactamase ratio, antagonist mode; measured here: W530 green channel, cytotoxicity proxy
# In short: (§2)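 Beta-lactamase reporter inhibition, read as CCF4 fluorescence ratio (ex 405, em 460/530 nm) after 2 h at RT. HEK293T UAS-bla cells, 2500/well, were stimulated with 9-cis-RA at 500 or 100 nM final alongside test compound for 18 h at 37 C.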
# [7] = target: Retinoic acid receptor RXR-alpha (Homo sapiens) (UniProt P19793); assay: as above; settings: HEK293T RXRa-UAS-bla, beta-lactamase ratio, antagonist mode
# In short: as §2
# [8] = qHTS assay for small molecule activators of the nuclear factor-kappa B (NF-kB) signaling pathway (AID 651749; active = well fitted activation curve with a large enough effect in the signal ratio; the % refers to the signal ratio; also: potency is read from the fitted curve at half-maximal effect; as to activation: % of control where 0% means no effect); settings: NF-kB-bla ME-180 cells, beta-lactamase FRET ratio, 16 h; activation: stronger effect = higher value
# In short: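 Human ME-180 cervical cells with an NF-kB-bla construct; compounds added via 23 nL pin transfer, DMSO as vehicle; incubation 16 hr. Reporter activity measured by FRET disruption.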
# [9] = qHTS assay for environmental chemicals that activate the Aryl hydrocarbon Receptor (AhR) signaling pathway (AID 651777); settings: 1A2-DRE human hepatoma cells, luciferase, 24 h; activation: stronger effect = higher value; also: nearly all actives have a fitted effect of over 15% in size; also: potency is read from the fitted curve at half-maximal effect; as to activation: % of control where 0% means no effect
# In short: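 Human hepatoma 1A2-DRE cells, stably carrying a dioxin response element and CYP1A2 promoter driving luciferase, were exposed to compounds for 24 hr at 37 C and 5% CO2. Luciferase signal was then read after 30 min One-Glo at room temperature.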
# [10] = target: Peroxisome proliferator-activated receptor alpha (Homo sapiens) (UniProt Q07869); assay: qHTS assay for small molecule agonists of the peroxisome proliferator-activated receptor alpha (PPARalpha) signaling pathway (AID 651778); settings: PathHunter PPARalpha complementation, chemiluminescence, 6 h; max response: stronger effect = higher value; also: % of control where 0% means no effect
# Chain of Peroxisome proliferator-activated receptor alpha (Homo sapiens) (Q07869 whole entry, looked up): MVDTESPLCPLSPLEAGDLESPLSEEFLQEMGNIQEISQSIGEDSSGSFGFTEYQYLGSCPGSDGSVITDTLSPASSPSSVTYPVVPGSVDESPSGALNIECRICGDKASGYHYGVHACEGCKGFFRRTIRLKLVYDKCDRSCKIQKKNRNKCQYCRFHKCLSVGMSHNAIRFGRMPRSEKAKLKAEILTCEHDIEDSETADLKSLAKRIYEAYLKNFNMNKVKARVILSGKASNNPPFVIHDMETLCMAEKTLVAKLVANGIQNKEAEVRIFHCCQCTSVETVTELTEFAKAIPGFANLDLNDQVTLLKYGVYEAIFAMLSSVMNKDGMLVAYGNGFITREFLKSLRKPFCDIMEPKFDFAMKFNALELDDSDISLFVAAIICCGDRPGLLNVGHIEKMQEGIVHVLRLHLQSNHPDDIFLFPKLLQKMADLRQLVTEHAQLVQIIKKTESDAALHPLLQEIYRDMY
# In short: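 Cells plated at 2,000/well and held overnight at 37 C, 5% CO2, then compound added by pin tool for 6 hr; after PathHunter detection reagent and 60 min at room temperature, chemiluminescence from enzyme complementation was read.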
# [11] = qHTS assay for small molecule agonists of the antioxidant response element (ARE) signaling pathway measured by Nrf2-dependant transcriptional activity (AID 720636; active = well fitted curve in the direction sought with a large enough effect in the repeat runs; an effect the other way counts as inactive or inconclusive; also: potency is read from the fitted curve at half-maximal effect; as to activation: % of control where 0% means no effect); settings: ARE-luc HepG2, Nrf2 luciferase reporter, 16 h; series mostly up to 92.4 µM
# In short: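 ARE-luc HepG2 cells carrying an Nrf2-responsive luciferase reporter were plated in medium with 1% dialyzed FBS, left 6 hr at 37 C to attach, then exposed to compound for 16 hr. Luciferase luminescence was read after ONE-Glo addition.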
# [12] = qHTS assay for small molecule agonists of the antioxidant response element (ARE) signaling pathway measured by Nrf2-dependant transcriptional activity - cell viability counter screen (AID 720653; active = well fitted curve in the direction sought with a large enough effect in the repeat runs; an effect the other way counts as inactive or inconclusive; also: % is scaled to controls: 0 for no effect and ±100 for the full control effect); settings: ARE-bla HepG2 viability, CellTiter-Glo ATP luminescence, 16 h; max response: stronger effect = lower value
# In short: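 ARE-bla HepG2 cells (2,000/well) rested 5 hrs at 37C/5% CO2, then exposed to compounds in DMSO for 16 hrs. Viability was read in the same wells as intracellular ATP by luminescence, 30 min at room temperature after reagent addition.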
# [13] = qHTS assay for cell viability of HEK293 cells (AID 743288); settings: ATP luminescence (CellTiter-Glo), 18 h; max response: stronger effect = lower value; also: nearly all actives have a fitted effect of over 50% in size; also: potency is read from the fitted curve at half-maximal effect; as to max response: % is scaled to controls: 0 for no effect and ±100 for the full control effect
# In short: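 Readout is luciferase-coupled ATP content (CellTiter-Glo luminescence, 30 min room temperature) as a measure of metabolically competent cells. Parental HEK293 cells were plated 5 h or more before compound addition, then treated 18 h at 37 C.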
# [14] = qHTS assay for cell viability of the p53RE-bla HCT-116 cell line (AID 743292); settings: p53RE-bla HCT-116 viability, ATP luminescence, 16 h; series mostly up to 95 µM; also: nearly all actives have a fitted effect of over 55% in size; also: potency is read from the fitted curve at half-maximal effect
# In short: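 CellSensor p53RE-bla HCT-116 cells, 4,000/well, preincubated 5 h at 37 C, then exposed to compounds in DMSO for 16 h at 37 C. Viability read as CellTiter-Glo luminescence (intracellular ATP) after 30 min at room temperature.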
# [15] = target: Nuclear receptor subfamily 1 group I member 2 (Rattus norvegicus) (UniProt Q9R1A7); assay: qHTS assay for small molecule activators of the rat pregnane X receptor (rPXR) signaling pathway (AID 651751; call rule not given here; also: 0% is about no effect); settings: rPXR reporter cells, luciferase (One-Glo), 24 h
# Chain of Nuclear receptor subfamily 1 group I member 2 (Rattus norvegicus) (Q9R1A7 whole entry, looked up): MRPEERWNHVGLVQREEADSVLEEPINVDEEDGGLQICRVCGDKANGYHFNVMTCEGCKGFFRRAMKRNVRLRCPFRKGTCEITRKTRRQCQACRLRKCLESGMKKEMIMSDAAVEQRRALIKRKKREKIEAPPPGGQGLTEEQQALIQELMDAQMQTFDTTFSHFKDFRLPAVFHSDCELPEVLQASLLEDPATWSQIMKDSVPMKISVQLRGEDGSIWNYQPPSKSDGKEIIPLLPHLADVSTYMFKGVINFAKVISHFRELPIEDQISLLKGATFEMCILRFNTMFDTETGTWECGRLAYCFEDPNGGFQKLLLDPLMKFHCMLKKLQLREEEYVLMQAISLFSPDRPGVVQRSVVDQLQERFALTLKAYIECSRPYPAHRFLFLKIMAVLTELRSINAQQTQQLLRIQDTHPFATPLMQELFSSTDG
# [16] = qHTS assay for small molecule activators of the human pregnane X receptor (PXR) signaling pathway (AID 720659; call rule not given here; also: 0% is about no effect); settings: DPX-2 HepG2 CYP3A4-luciferase, 24 h; series mostly up to 92.3 µM
# [17] = target: Vitamin D3 receptor (Homo sapiens) (UniProt P11473); assay: qHTS assay for small molecule agonists of vitamin D receptor signaling (AID 588543; calls by dose curve;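 also: 0% = DMSO basal and 100% = reference agonist control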); settings: HEK293T VDR-UAS-bla, beta-lactamase ratio, 16 h; series mostly up to 76.8 µM
# Chain of Vitamin D3 receptor (Homo sapiens) (P11473 whole entry, looked up): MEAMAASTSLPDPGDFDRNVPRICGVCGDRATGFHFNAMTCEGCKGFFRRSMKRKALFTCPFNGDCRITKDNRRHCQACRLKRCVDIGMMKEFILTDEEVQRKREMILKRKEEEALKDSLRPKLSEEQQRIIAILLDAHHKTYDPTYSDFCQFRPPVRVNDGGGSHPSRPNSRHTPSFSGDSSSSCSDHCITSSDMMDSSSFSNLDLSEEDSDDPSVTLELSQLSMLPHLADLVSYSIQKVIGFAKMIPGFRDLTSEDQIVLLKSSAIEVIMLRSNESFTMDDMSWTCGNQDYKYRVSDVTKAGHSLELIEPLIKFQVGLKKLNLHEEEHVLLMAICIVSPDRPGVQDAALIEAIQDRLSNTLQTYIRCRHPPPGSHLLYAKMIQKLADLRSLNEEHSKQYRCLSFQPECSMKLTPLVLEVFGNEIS
# In short: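 Agonist-mode beta-lactamase reporter: HEK293T VDR-UAS-bla cells in charcoal-stripped 2% FBS, compound series 16 h 37 C, CCF4 2 h RT. EC50 from Hill fit, scaled against DMSO and 50 nM calcitriol control.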
# [18] = target: Vitamin D3 receptor (Homo sapiens) (UniProt P11473); assay: qHTS assay for small molecule antagonists of vitamin D receptor signaling (AID 588541; calls by dose curve; also: potency is read from the fitted curve at half-maximal effect); settings: HEK293T VDR-UAS-bla, beta-lactamase ratio, antagonist mode; series mostly up to 76.7 µM
# In short: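 VDR-UAS-bla HEK293T cells (2000/well, 2% charcoal-stripped FBS) were treated with titrated compounds plus 1-alpha,25-dihydroxyvitamin D3 (50 nM or 3 nM final) for 16 h at 37 C. CCF4 beta-lactamase fluorescence was read; Hill fits gave IC50.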
# [19] = qHTS assay for small molecule activators of the p53 signaling pathway (AID 651743; active = well fitted activation curve with a large enough effect in the signal ratio, not every such curve was filed as active; the % refers to the signal ratio; also: potency is read from the fitted curve at half-maximal effect; as to activation: % of control where 0% means no effect); settings: HCT-116 p53RE-bla, beta-lactamase FRET ratio, 16 h; activation: stronger effect = higher value
# In short: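 Agonist-mode quantitative HTS in HCT-116 cells carrying a p53-response-element beta-lactamase reporter; 16 h compound treatment at 37 C, then FRET substrate loading for 2 h at room temperature and fluorescence read.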
compound,measurement,setting,value
O=c1oc(=O)c2cc3c(=O)oc(=O)c3cc12,max response,[1],11%
same,Potency,[2],inactive
same,max response,[3],-7.31%
same,Potency,[4],inactive
same,Potency,[5],inactive
same,max response,[6],2.24%
same,max response,[7],-12.6% (inactive)
same,activation,[8],-1.97% (inactive)
same,activation,[9],0.0535% (inactive)
same,max response,[10],-1.48% (inactive)
same,Potency,[11],inactive
same,max response,[12],-10.8% (inactive)
same,max response,[13],-11.4% (inactive)
same,Potency,[14],inactive
same,max response,[15],-1.16% (inactive)
same,outcome,[16],inactive
S=C([S-])NCCNC(=S)[S-].S=C([S-])NCCNC(=S)[S-].[Mn+2].[Zn+2],outcome,[17],inactive
same,Potency,[5],inactive
same,activation,[9],0.587% (inactive)
same,max response,[12],17.6% (inactive)
same,max response,[13],2.96% (inactive)
same,max response,[15],-11.1% (inactive)
CC1(C)C(=O)N(Br)C(=O)N1Cl,Potency,[18],inactive
same,outcome,[17],inactive
same,max response,[3],-10%
same,Potency,[4],inactive
same,Potency,[5],inactive
same,max response,[6],-9.45%
same,max response,[7],-6.62% (inactive)
same,activation,[8],-2.38% (inactive)
same,activation,[9],1.28% (inactive)
same,max response,[10],-1.51% (inactive)
same,Potency,[11],inactive
same,max response,[12],-11.1% (inactive)
same,max response,[13],-4.13% (inactive)
same,Potency,[14],inactive
same,max response,[15],1.46% (inactive)
O=C(Nc1ccccc1)c1cc(Cl)ccc1O,outcome,[17],inactive
same,Potency,[5],inactive
same,Potency,[19],10 µM (active)
same,activation,[8],4.05% (inactive)
same,Potency,[9],15.8 µM (active)
same,max response,[10],0.537% (inactive)
same,Potency,[14],35.5 µM (active)
same,outcome,[16],inactive
CCCC/C=C\CCCCCCCCCC=O,max response,[1],-21.9%
same,Potency,[2],inactive
same,Potency,[18],inactive
same,Potency,[5],inactive
same,max response,[6],-13.9%
same,activation,[19],0.222% (inactive)
same,activation,[8],-0.297% (inactive)
same,activation,[9],1.27% (inactive)
same,max response,[10],7.85% (inactive)
same,Potency,[11],inactive
same,max response,[12],-12.8% (inactive)
same,max response,[13],3.95% (inactive)
same,Potency,[14],inactive
same,max response,[15],4.56% (inactive)
same,outcome,[16],inactive
CN(C)c1ccc(C(c2ccccc2)c2ccc(N(C)C)cc2)cc1,outcome,[17],inactive
same,activation,[8],5.79% (inactive)
same,activation,[9],1.41% (inactive)
same,max response,[10],-1.55% (inactive)
same,Potency,[11],inactive
same,max response,[12],-16.8% (inactive)
same,max response,[13],-22.1% (inactive)
same,Potency,[14],inactive
same,max response,[15],5.9% (inactive)
O=C(O)C1(C(=O)Nc2ccc(Cl)cc2Cl)CC1,outcome,[17],inactive
same,Potency,[5],inactive
same,max response,[6],8.82%
same,max response,[7],9.68% (inactive)
same,activation,[8],-1.09% (inactive)
same,max response,[10],0.116% (inactive)
same,max response,[12],-1.63% (inactive)
same,max response,[13],-9.45% (inactive)
same,Potency,[14],inactive
same,outcome,[16],inactive
C=CC(=O)OCCOCC(CC)(COCCOC(=O)C=C)COCCOC(=O)C=C,Potency,[18],28.2 µM (active)
same,outcome,[17],inactive
same,activation,[19],14.9% (inactive)
same,activation,[9],5.29% (inactive)
same,max response,[10],-0.796% (inactive)
same,Potency,[11],21.7 µM (active)
same,max response,[12],-10.9% (inactive)
same,Potency,[13],39.8 µM (active)
same,outcome,[16],inactive
CCCOC(=O)NCCCN(C)C,Potency,[18],inactive
same,outcome,[17],inactive
same,Potency,[5],inactive
same,max response,[6],-8.13%
same,max response,[7],1.48% (inactive)
same,activation,[19],-1.96% (inactive)
same,activation,[9],2.96% (inactive)
same,max response,[10],-0.73% (inactive)
same,Potency,[11],inactive
same,max response,[12],-5.96% (inactive)
same,max response,[13],-0.93% (inactive)
same,Potency,[14],inactive
same,max response,[15],8.36% (inactive)
same,outcome,[16],inactive
N#CSCSc1nc2ccccc2s1,outcome,[17],inactive
same,max response,[10],-9.14% (inactive)
same,Potency,[11],inactive
c1cc2ccc3ccc4ccc5cccc6c(c1)c2c3c4c56,Potency,[5],25.1 µM (active)
same,Potency,[8],39.8 µM (active)
same,activation,[9],6.27% (inactive)
same,max response,[10],-2.73% (inactive)
same,Potency,[11],inactive
same,max response,[12],-17.1% (inactive)
same,max response,[13],-3.62% (inactive)
same,Potency,[14],inactive
same,max response,[15],0.241% (inactive)
CCN(Cc1c(F)cccc1Cl)c1c([N+](=O)[O-])cc(C(F)(F)F)cc1[N+](=O)[O-],max response,[1],-79%
same,Potency,[2],inactive
same,Potency,[18],inactive
same,outcome,[17],inactive
same,activation,[19],1.01% (inactive)
same,activation,[8],-3.71% (inactive)
same,activation,[9],0.127% (inactive)
same,max response,[10],-0.89% (inactive)
same,Potency,[11],inactive
same,max response,[12],-3.47% (inactive)
same,Potency,[14],inactive
CCCCCCC(C)OC(=O)COc1nc(F)c(Cl)c(N)c1Cl (stereo not given),outcome,[17],inactive
same,activation,[8],3.49% (inactive)
same,max response,[10],25.7% (inactive)
same,Potency,[11],inactive
same,max response,[12],17% (inactive)
same,max response,[13],-29.6% (inactive)
CCNc1nc(N)nc(Cl)n1,max response,[1],34.2%
same,Potency,[2],inactive
same,Potency,[18],inactive
same,outcome,[17],inactive
same,max response,[3],-5.45% and -6.57%
same,Potency,[4],inactive
same,Potency,[5],inactive
same,max response,[6],-17.5% and -16.5%
same,max response,[7],7.29% (inactive) and -4.52% (inactive)
same,activation,[19],-2.48% (inactive) and -1.49% (inactive)
same,activation,[8],-0.704% (inactive) and -0.787% (inactive)
same,max response,[10],-2.09% (inactive) and -1.78% (inactive)
same,Potency,[11],inactive
same,max response,[12],-7.89% (inactive) and -3.73% (inactive)
same,max response,[13],-4.19% (inactive) and 3.18% (inactive)
same,max response,[15],-3.95% (inactive) and -0.52% (inactive)
CC[C@H]1O[C@]2(CC[C@@H]1C)C[C@@H]1C[C@@H](C/C=C(\C)C[C@@H](C)/C=C/C=C3CO[C@@H]4[C@H](O)C(C)=C[C@@H](C(=O)O1)[C@]34O)O2,activation,[9],-11.9% (inactive)
same,Potency,[11],inactive
same,Potency,[14],31.6 µM (active)
